# Screens (PubChem BioAssay)
# Most compounds without a hit are left out; they make up all but 7.4% or so of the library.
# SNCA expr inhib: Primary qHTS assay for inhibitors of alpha-synuclein gene (SNCA) expression. HEK-293 SNCA-luciferase knock-in, luminescence, 24 h. Potency, µM (top dose mostly 57.2 µM), for inactives: at the top dose activity change, negative = inhibition, actives largely listed as inhibitors. 140,000 tested, 0.17% active. AID 1671194, 2021;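 also: plate controls were DMSO cells for no effect and cell-free wells for full effect; nearly all actives have a fitted effect of over 45% in size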
# 3T3 cytotox: Cytotoxic Profiling in NIH 3T3 Cell Line of Diverse Libraries Using Quantitative High-Throughput Screening; NIH 3T3 viability, CellTiter-Glo ATP luminescence, 48-72 h; AID 1345082, 2018; Potency, µM (highest dose often 96.7 µM), for the others: at the top dose activity change, negative = cytotoxicity, most hits filed as inhibitors; 94,000 tested, 4.3% active; also: % is scaled to controls: 0 for no effect and ±100 for the full control effect; nearly all actives have a fitted effect of over 55% in size
#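 Viability of NIH 3T3 cells after 48 or 72 hr compound treatment at 37 °C was assessed by CellTiter-Glo, with luminescence imaged following a 10 min room-temperature step.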
# HEK cytotox: Cytotoxic Profiling in HEK 293 Cell Line of Diverse Libraries Using Quantitative High-Throughput Screening; HEK 293 viability, ATP luminescence (CellTiter-Glo), 48-72 h; Potency, µM (highest dose often 115 µM), inactives show at the highest dose activity change, negative = cytotoxicity, actives largely listed as inhibitors; 94,000 tested, 6.6% active; AID 1345083, 2018; also: % is scaled to controls: 0 for no effect and ±100 for the full control effect; nearly all actives have a fitted effect of over 60% in size
#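 HEK 293 cells at 250 cells/well were exposed to compounds by pintool transfer for 48 or 72 hr at 37 degree Celsius, 5% CO2. Viability was read as ATP-coupled luminescence with CellTiter-Glo after 10 min at room temperature.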
# SNCA viab count: GF-AFC viability counterscreen for inhibitors of alpha-synuclein gene (SNCA) expression; HEK-293-SNCA-luc viability, GF-AFC fluorescence, 24 h; Potency, µM (titrated, usually from 57.1 µM), for the others: at the top dose activity change, negative = cytotoxicity, most hits filed as cytotoxic; 150,000 tested, 0.12% active; AID 1671193, 2021;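 also: 0% = DMSO-treated cells and -100% = medium-only wells without cells; nearly all actives have a fitted effect of over 30% in size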
#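 HEK-293-SNCA-luc cells (1500/well) plated 24 h, then exposed 24 h to a dilution series; GF-AFC added 30 min at 37C, fluorescence 405/540 nm; normalised to medium-only and DMSO wells, Hill fit.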
# hNpr1 antagonist: Natriuretic polypeptide receptor (hNpr1) antagonism - Primary qHTS; HEK293 hNpr1 GloSensor cGMP, ANP-stimulated luminescence; Potency, µM (doses to about 46.3 µM), for the others: top-dose activity change, negative = inhibition, actives largely listed as inhibitors; 76,000 tested, 1.6% active; AID 1347048, 2019; calls by dose curve; also: % is scaled to controls: 0 for no effect and ±100 for the full control effect; nearly all actives have a fitted effect of over 60% in size
#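 Compound pre-incubated 30 min at room temperature on GloSensor-loaded HEK293 cells stably carrying hNpr1 and the pGS-40F cGMP biosensor. Stimulation uses hNppA at 0.1 nM final; luminescence is taken at baseline and 20 min post-agonist.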
# FLuc inh-1: Firefly luciferase inhibition profiling of diverse chemical library using quantitative high-throughput screening; Luciferin 4-monooxygenase (Photinus pyralis), P08659; purified P. pyralis luciferase, luminescence, biochemical; Potency, µM (highest dose often 115 µM), most hits filed as inhibitors; 76,000 tested, 2.5% active; also: % is scaled to controls: 0 for no effect and ±100 for the full control effect; nearly all actives have a fitted effect of over 65% in size
# Target sequence (P08659 whole entry, looked up): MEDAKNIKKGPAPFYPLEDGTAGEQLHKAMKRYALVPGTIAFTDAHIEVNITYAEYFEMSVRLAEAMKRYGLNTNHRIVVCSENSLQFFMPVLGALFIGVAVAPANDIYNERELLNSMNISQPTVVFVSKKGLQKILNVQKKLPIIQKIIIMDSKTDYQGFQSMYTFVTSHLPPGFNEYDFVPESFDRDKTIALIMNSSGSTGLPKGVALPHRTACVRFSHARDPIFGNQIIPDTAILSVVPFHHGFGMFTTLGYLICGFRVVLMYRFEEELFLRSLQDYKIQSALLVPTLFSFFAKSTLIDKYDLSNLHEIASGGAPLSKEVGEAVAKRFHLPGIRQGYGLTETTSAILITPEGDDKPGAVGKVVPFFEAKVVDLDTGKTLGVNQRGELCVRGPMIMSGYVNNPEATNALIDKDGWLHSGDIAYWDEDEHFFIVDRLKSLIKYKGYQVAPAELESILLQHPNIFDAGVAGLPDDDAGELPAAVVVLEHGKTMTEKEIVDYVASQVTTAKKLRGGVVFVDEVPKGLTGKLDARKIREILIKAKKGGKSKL
#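 Luminescence read by CCD imaging after purified firefly luciferase (10nM final) was added to substrate buffer holding 10uM D-luciferin and 10uM ATP, pH 7.5, pre-dosed with compound.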
# FLuc SDR -ATP: Firefly luciferase (FLuc-C-HiBiT) SDR gain of signal screen - without ATP | shares compounds with FLuc inh-1 | Purified FLuc-C-HiBiT, Nano-Glo HiBiT luminescence, no ATP | Potency, µM (doses to about 32.7 µM), for the others: top-dose activation (signal gain), most hits filed as activators | 1,300 tested, 7.8% active; also: nearly all actives have a fitted effect of over 55% in size
# FLuc SDR ATP: Firefly luciferase (FLuc-C-HiBiT) SDR gain of signal screen - plus ATP; shares compounds with FLuc inh-1; purified FLuc-C-HiBiT + ATP, HiBiT complementation luminescence; Potency, µM (top dose mostly 32.7 µM), inactives show top-dose activation (gain of signal), actives largely listed as activators; AID 1963319, 2024; 1,300 tested, 8.7% active;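 also: signal reports ligand binding via conformational change of the enzyme rather than luciferase catalysis; % of control where 0% means no effect; nearly all actives have a fitted effect of over 55% in size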
# FLuc inh-2: Firefly luciferase (FLuc-C-HiBiT) enzymatic inhibition screen - Functional assay | shares compounds with FLuc inh-1 | purified FLuc-C-HiBiT enzyme, luciferin luminescence | Potency, µM (top dose mostly 32.7 µM), inactives show at the highest dose activity change, negative = inhibition, usual class: inhibitors | 1,300 tested, 42% active | AID 1963320, 2024; also: % is scaled to controls: 0 for no effect and ±100 for the full control effect; nearly all actives have a fitted effect of over 70% in size
# NPR1 antag cnf: Natriuretic polypeptide receptor (hNpr1) antagonism - Confirmation | shares compounds with hNpr1 antagonist | HEK293 hNpr1 cGMP GloSensor luminescence, ANP-stimulated | Potency, µM (titrated, usually from 57.6 µM), inactives show top-dose activity change, negative = inhibition, usual class: inhibitors | 1,400 tested, 76% active; calls by dose curve; also: nearly all actives have a fitted effect of over 70% in size
# NPR2 antag: Natriuretic polypeptide receptor (hNpr2) antagonism - Subtype selectivity assay; shares compounds with hNpr1 antagonist; HEK293 hNpr2 GloSensor cGMP luminescence, CNP-stimulated; Potency, µM (highest dose often 57.6 µM), for the others: at the top dose activity change, negative = inhibition, usual class: inhibitors; 1,400 tested, 67% active; AID 1347046, 2019; calls by dose curve; also: nearly all actives have a fitted effect of over 70% in size
# FLuc counter: Natriuretic polypeptide receptor (hNpr1) antagonism - Confirmation firefly luciferase (FLuc) inhibition counterscreen. shares compounds with hNpr1 antagonist. AID 1347047, 2019. Potency, µM (titrated, usually from 57.6 µM), inactives show top-dose activity change, negative = inhibition, usual class: inhibitors. 1,400 tested, 0.7% active. purified FLuc enzyme, luminescence, Km substrate; also: series mostly up to about 58 µM; 0% is about no effect
# GloSensor ctrl: Natriuretic polypeptide receptor (hNpr1) antagonism - Counterscreen GloSensor control cell line; shares compounds with hNpr1 antagonist; HEK293 GloSensor cGMP, SNP-stimulated, luminescence; Potency, µM (series often up to 57.6 µM), for the others: at the top dose activity change, negative = inhibition, most hits filed as inhibitors; 1,400 tested, 69% active; calls by dose curve; also: % is scaled to controls: 0 for no effect and ±100 for the full control effect; nearly all actives have a fitted effect of over 70% in size
# Numbers without * were called inactive; i = inactive; ? = inconclusive; nt = not tested or not shown; [ ] = another dose, or the depositor's remark. Unless noted, calls follow the shape of the dose curve; as a rule, active = well fitted curve in the direction sought with a large enough effect; inconclusive = small, poorly fitted or top-dose-only effect, or another doubt; inactive = no such curve, though single readings can be large; an effect the other way counts as inactive or inconclusive. Potency is read from the fitted curve at half-maximal effect.
SMILES,SNCA expr inhib,3T3 cytotox,HEK cytotox,SNCA viab count,hNpr1 antagonist,FLuc inh-1,others
CC(C)c1ccc(C(=O)Nc2cccc3cccnc23)cc1,159.6%,nt,nt,2.4%,nt,nt,FLuc SDR -ATP=17.5%;FLuc SDR ATP=12.2%;FLuc inh-2=?
COc1ccc(NC(=O)C2CCN(C(=O)c3ncn4c3COC(c3ccccc3)C4)CC2)cc1 (stereo not given),84.5%,i,8.2%,0.5%,1.5%,8.91µM*,FLuc SDR -ATP=11.2%;FLuc SDR ATP=?;FLuc inh-2=?
C[C@@H]1CN(c2cnc3ccccc3n2)CC[C@@]1(O)C1CCC1,13.9%,?,?,-2.4%,?,3.98µM*,FLuc SDR -ATP=21.5%;FLuc SDR ATP=16.7%;FLuc inh-2=?
CC(C)CNc1ccc2c(n1)C(C)(C(=O)Nc1ccn(C)n1)CN(Cc1ccccc1)C2 (stereo not given),-28.7%[87.6 µM],?,?,-24.7%[87.6 µM],0.3%[70.6 µM],i,
CCCCCC(=O)N1CCC(=O)N(CCOC)C[C@H]2COc3ccc(C)cc3[C@H]21,nt,?,-18.4%,nt,nt,nt,
O=C(NCCc1cccnc1)c1cc2n(n1)CC(c1ccc(Br)cc1)OC2 (stereo not given),2.2%,?,39.8µM*,-5.2%,11.2µM*,i,NPR1 antag cnf=19.3µM*;NPR2 antag=19.3µM*;FLuc counter=-0.4%;GloSensor ctrl=12.2µM*
O=C(c1cccc(Cl)c1)N1CCC(c2n[nH]c(=O)n2-c2ccccc2)CC1,-21.1%,?,8.7%,11.6%,-0.1%,i,
O=C(c1ccccc1)N1CCc2sc(C(=O)N3CCN(c4ccccc4)CC3)cc2C1,33.0%,?,?,-8.4%,10µM*,i,NPR1 antag cnf=21.7µM*;NPR2 antag=27.3µM*;FLuc counter=-3.6%;GloSensor ctrl=21.7µM*
Cc1cc(C)n(-c2cccc(CN(C)C(=O)c3cn(Cc4ccc(Cl)cc4)nn3)c2)n1,-25.0%,?,?,-2.7%,-24.5%,i,
O=C(c1cc2ccccc2[nH]1)N1CCC2(C1)NC(=O)N(Cc1ccc(F)cc1)C2=O (stereo not given),91.5%,?,?,-14.1%,22.4µM*,i,NPR1 antag cnf=?;NPR2 antag=?;FLuc counter=-22.7%;GloSensor ctrl=30.6µM*
COc1ccc(-c2cc(=O)c3cc(OCC(=O)OC(C)C)ccc3o2)cc1,17.8%,nt,nt,-10.8%,nt,nt,FLuc SDR -ATP=?;FLuc SDR ATP=?;FLuc inh-2=3.94µM*
C=CCN(C)C(=O)[C@@H]1Cc2c[nH]c3cccc(c23)[C@H](CC(C)C)N1,-5.6%[87.6 µM],?,?,-23.4%[87.6 µM],-11.2%[70.6 µM],i,
COC(=O)CNC(=O)c1cc(-c2cccc(C(F)(F)F)c2)c2cccn2n1,-14.9%,?,?,-9.2%,nt,nt,
CCOc1cc(C(=O)Nc2ccc(-c3nc4ccccc4s3)cc2Cl)cc(OCC)c1OCC,65.2%,nt,nt,-0.4%,nt,nt,FLuc SDR -ATP=16.7%;FLuc SDR ATP=12.4%;FLuc inh-2=?
Cc1cccc(CNC(=O)Cc2csc3ccccc23)c1,158.0%,nt,nt,19.3%,nt,nt,FLuc SDR -ATP=15.5%;FLuc SDR ATP=11.7%;FLuc inh-2=-17.3%
Cc1cc(C)cc(-c2ccc(CN3CCCC3C(=O)NCC(F)F)cc2)c1 (stereo not given),?,?,?,4.9%,nt,nt,
Cc1ccc2nc(-c3ccc(NC(=O)COc4ccccc4C(C)(C)C)cc3)sc2c1,22.4%,nt,nt,12.4%,nt,nt,FLuc SDR -ATP=19.1%;FLuc SDR ATP=11.7%;FLuc inh-2=?
CC1=C[C@@H](CNC(=O)NC2CCCCC2)[C@H](C(C)C)C[C@H]1Cc1nc2c(C)cccc2[nH]1,-9.8%,-14.2%,-9.9%,-26.9%,3.5%,i,
CNC(=O)c1cc(C)nc2onc(C3CCCN3C(=O)c3ccccc3Cl)c12 (stereo not given),nt,-22.3%,-8.6%,nt,nt,nt,
COc1ccc(-c2cc(N3CCCN(C(=O)c4ccc(F)c(Cl)c4)CC3)n[nH]2)cc1,21.0%,?,?,-3.0%,?,i,NPR1 antag cnf=17.2µM*;NPR2 antag=13.7µM*;FLuc counter=-0.8%;GloSensor ctrl=5.7%
COc1ccc(-c2nc(N3CCOCC3)cc3c2CN(CC2CC2)C3=O)cn1,23.2%[87.6 µM],?,?,4.4%[87.6 µM],1.6%[70.6 µM],i,
